# Results as given in the supplement of paper PMC3334620.
# Whole data set: some 33,000 sequences, median “E-score (-0.5 to 0.5)” near -0.04, cut for the highest 2% near 0.36. This excerpt belongs to a sample that is enriched for the highest values.
# Molecular target: T1, Hmlalpha2 (UniProt P0CY09)
# T1 sequence: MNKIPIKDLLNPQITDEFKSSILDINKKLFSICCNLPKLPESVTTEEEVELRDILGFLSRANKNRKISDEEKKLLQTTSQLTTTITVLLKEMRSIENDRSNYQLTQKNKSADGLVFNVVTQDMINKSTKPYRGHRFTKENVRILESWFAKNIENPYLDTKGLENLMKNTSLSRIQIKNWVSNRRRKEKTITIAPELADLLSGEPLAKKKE
# Assay: PBM E-score (8-mer binding enrichment) (E-score (-0.5 to 0.5)); higher = stronger / more preferred TF binding
# Settings: protein concentration: 200 nM; construct: GST-full length
# Outline: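 Yeast transcription factors, full-length or as DNA-binding domains, were expressed with a GST tag using PURExpress in vitro transcription/translation. At about 100-200 nM they were applied to universal all-10-mer Agilent arrays, double-stranded by primer extension on fresh or once-stripped slides. Fluorescent anti-GST detected bound protein, and masliner normalised the scans. E-scores for ungapped eight-base words, pooled with reverse complements, came from the Universal PBM Analysis Suite.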
row,Sequence,PBM E-score
1,ATAATACG,0.239
2,ATGTTAAC,0.448
3,AGATGTAG,0.094
4,ACACGGAG,0.315
5,ATGAGAAA,0.0401
6,AGCCACCG,-0.248
7,ATGTCATA,0.311
8,ACACACGG,0.277
9,CCCACGAA,-0.102
10,CATACCGG,-0.154
11,CTCGCGTA,0.22
12,CCTGTGAA,0.0484
13,AAGGGTGC,-0.233
14,AGCGGCTA,-0.0688
15,CGATGTGA,0.105
16,CACAGAGA,0.0962
17,GCATGGCC,-0.0405
18,GTGTGTCA,0.307
19,GTGTTGGA,0.224
20,GCCGCGGC,-0.242
21,GTCGTGGA,-0.154
22,ATGTAGTA,0.391
23,ATACACCG,0.145
24,AATGTTAG,0.185
25,GGAGTGTA,0.18

row,Sequence,PBM E-score
1,CTGGGATC,-0.141
2,GATAACGC,0.199
3,CGTAATAG,0.246
4,ATTGAGAA,0.142
5,AAAGCCAT,0.0384
6,GTGTTTTA,0.355
7,AATACAGG,0.2
8,AGAGCTCC,-0.252
9,TATACATA,0.445
10,CATGCGAC,0.0966
11,CCCTTTAC,0.134
12,AGCCCTAA,0.00565
13,GCACGGAC,-0.0335
14,GCGTAAGC,0.183
15,ATGTATCC,0.294
16,AGTTCTCA,0.0389
17,AACATGAC,0.425
18,AATGTAAT,0.461
19,CTCTAGAC,-0.116
20,AGGTTAAT,0.182
21,GGATGTCA,0.133
22,TATTAATA,0.173
23,AGCACGAT,0.147
24,ATGTACTG,0.351
25,GTTTACAA,0.425

row,Sequence,PBM E-score
1,ACTTGTTA,0.259
2,CGTAAGAA,0.106
3,CTGTAAAA,0.359
4,ACGTGTCG,0.308
5,GCTGAAGC,-0.14
6,GATTACCC,0.109
7,GAATTATA,0.113
8,AGCATAGC,0.0169
9,CGAAGAGC,-0.12
10,ATGTTTGC,0.166
11,TTATGCAA,0.11
12,ATTTACCC,0.0345
13,ATAGTTCG,0.0279
14,CATGTTGA,0.477
15,AGGAAAGC,-0.203
16,AAATTTAC,0.375
17,ATGGAGAG,-0.115
18,CGCGTATC,0.219
19,TACGCGTA,0.409
20,GTTACGCA,0.277
21,AGCTTAAA,-0.0456
22,ACTTAACA,0.388
23,GCGTGTAA,0.486
24,CCCGTGGA,-0.176
25,TGGCGTAA,0.108

row,Sequence,PBM E-score
1,CGTAAAAA,0.345
2,TAACATGA,0.462
3,CTTGTAGA,0.253
4,GAAATGTA,0.0891
5,ACTATGTC,0.165
6,CTTTAACA,0.363
7,ACGTAAAA,0.388
8,GCCTCTGA,-0.251
9,AGATACAA,0.276
10,ACTCCCAC,-0.352
11,ACGCGTAA,0.394
12,TGCGTTAA,0.397
13,CTGAAAAC,0.1
14,CAACATAA,0.359
15,ATAGGCAC,-0.216
16,AATACACT,0.326
17,AAAACATT,0.242
18,TCAGTACA,0.227
19,AATAAGCC,-0.212
20,ATGTGTGC,-0.0456
21,GAGTAAAA,0.237
22,ACACGAGA,0.291
23,GCCGTGTA,0.432
24,GGCGGGAC,-0.194
25,TTACGCAA,0.391

row,Sequence,PBM E-score
1,GACATGGC,0.224
2,CTCTAGAG,-0.148
3,CGTCCATA,0.0125
4,AGATGGAT,-0.265
5,CCAATGCG,-0.181
6,AGTGAACA,0.154
7,ATGTATTC,0.443
8,ATACGTAG,0.257
9,CACAACAC,0.306
10,CCGTGTAC,0.422
11,TTACGTAA,0.426
12,ATACATGG,0.451
13,GGCATGGA,-0.113
14,AAGCATGC,0.117
15,GGCCTACC,-0.247
16,AAGATACC,-0.0459
17,GTTCAACA,0.367
18,TCGTAAAA,0.237
19,ATCGGGGC,-0.175
20,AAATGCCG,-0.02
21,GTGGGACA,-0.0285
22,AACAACGG,0.138
23,AGCCTCCT,-0.16
24,CCAGTGAC,-0.125
25,AAGATGTA,0.268

row,Sequence,PBM E-score
1,AGTGCTCG,-0.187
2,GTGTAAAC,0.474
3,CAGATACC,-0.251
4,GCTGTTAC,-0.0161
5,CCTGTAAG,-0.00273
6,CTGCACAC,0.0406
7,GACCTCGC,-0.148
8,GTCATGCA,0.133
9,AGCGAGTC,-0.136
10,CAACATGC,0.398
11,CGCCTGGC,-0.0832
12,ACGCAAAC,0.125
13,ACAACATC,0.263
14,CCACGCTC,-0.335
15,GCACGACC,-0.188
16,ACAGAAAT,0.107
17,ACACGTGG,0.293
18,AAAAAGAT,-0.00444
19,ACACGAAG,0.358
20,GCATGGTA,0.189
21,AGGTTCTG,-0.0953
22,CCTGTACA,0.304
23,ACATGTTA,0.461
24,GGGGATAA,-0.178
25,CGTCCTTC,-0.152

row,Sequence,PBM E-score
1,CTCGTGTA,0.434
2,GCACGGTA,-0.0709
3,AATCGTGA,-0.00694
4,ATACGTAT,0.308
5,CCCTCGCC,-0.357
6,ACGTCCTC,-0.162
7,AATTTACT,0.296
8,CGTATACA,0.377
9,CCCTTAAC,-0.0469
10,AAACACAT,0.314
11,AGATTGTG,0.0599
12,GCATGTTA,0.464
13,GGCGTGCA,-0.128
14,ACATTTAC,0.348
15,GCGATGTA,0.366
16,TATGTCAA,0.426
17,TGCCTACA,0.0851
18,GAATAATA,0.168
19,GAGGGAAC,-0.165
20,GTACGCAA,0.155
21,ACGGGGAA,-0.0619
22,CTCACACC,-0.254
23,ATGCCCTG,-0.0289
